In PubChem BioAssay (NCI) one finds growth data, which are given here for 18 compounds.

This is part of a sample that, as a whole, favours compounds with a hit. Of some 83,000 tested, about 20% had one in any assay.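 Compound tested at a single concentration for 48 hours in 96-well plates; a percent growth value below 10 was scored as active.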 A number with no mark means an inactive call. Active and inactive are the calls of the source.

The test system of this assay is SNB-19 CNS. In words: NCI-60 one-dose screen, 48 h (100 = growth as untreated, 0 = no growth, -100 = all killed). Particulars: 10 µM.
As for `Cc1cc(C)c(N)c(S(=O)(=O)O)c1`, the growth is 96.5%. Next, `CC1CCC(C(=O)O)N1` (stereo not drawn): 102%; `S=c1sc2ccccc2n1CN1CCCCC1`: 104%.

Consider `CCCCC/C=N/Nc1nc(C)cc(=O)[nH]1`, for which the growth was 108%. Turning to `CCOC(=O)C(O)C(O)C(=O)OCC` (stereo not drawn), the growth was 103%. As for `CC(=O)NCc1cc(C)c(C)cc1C`, the growth was 109%. For the compound `CCN=c1cc2sc3cc(NCC)c(C)cc3nc-2cc1C`, the growth was 4.67% (active). The same measure for `COc1cc(-c2ccc(NC(=O)NC3CC3)c(OC)c2)ccc1NC(=O)NC1CC1`: 84.7%; for `O=C(NC1CCCCC1)OCc1c(COC(=O)NC2CCCCC2)c(-c2ccc(Cl)c(Cl)c2)n2c1CCC2`: 44.5%; for `COC(=O)c1ccccc1Br`: 96.4%. As to `COS(=O)(=O)c1ccc(Br)cc1`, the growth is 98.3%.

Take `COc1cc(C(=O)NC(=S)Nc2ccc3ccccc3c2)cc(OC)c1OC`: the growth is 107%.

Turning to `CC(=O)OCC(=O)[C@@]1(O)CC[C@H]2[C@@H]3CC[C@@H]4C[C@H](O)CC[C@]4(C)[C@H]3C(=O)C[C@@]21C`, the growth was 111%.

For `O=C1C=C(Nc2ccc([N+](=O)[O-])cc2)c2ccccc2C1=O`, the growth is 52.8%. For `CNC(=O)c1ccccc1CC1(O)c2ccccc2Oc2ccccc21`, the growth was 93%. Turning to `O=C(O)C(O)c1ccccc1` (stereo not drawn), the growth was 108%. Take `CCCCC1(CC)COC(CCC)OC1` (stereo not drawn): the growth was 99.9%. As for `CCOC(=O)c1ccc(NC(=S)P(=O)(c2ccccc2)c2ccccc2)cc1`, the growth is 106%.
